Here are results for five molecules from PubChem BioAssay.

“And” between values parts separate entries of the source, which are not always exact repeats. Identical values can stand only once. The source holds several records for some structures; these can differ, active in one and inactive in another. The source made the active and inactive calls.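 How the source made its calls, unless noted: active means inhibition at or above 50% relative to wild type and mutant plate controls; inactive means inhibition below 50%.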

Assay [1] can be described thus: inhibitors of TNFa-induced NFkB p65 translocation, primary screen, imaging, HUVEC, MLSMR starter and 10KST1 sets (AID 438;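 active means inhibition above 20% together with a positive visual image hit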;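 further: compound added about 3h40 before a 20 min TNFalpha stimulation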;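 on inhibition: signal is the nuclear over cytoplasmic p65 intensity ratio per well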). The conditions noted are these: HUVEC TNFa-induced p65 nuclear translocation; cell count: measured here: nuclei count (cytotoxicity indicator), at 2.08 µM; inhibition: at 2 µM, stronger effect = higher value, 0% TNFa-plus-vehicle, 100% no-TNFa wells.
The nature of assay [2]: reduction of polyQ htt aggregates in cells – imaging, exon1htt(103Q)mCFP cells, high-content imaging, primary screen (AID 483;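 active means visual image review flags a hit and inhibition of aggregation exceeds 20%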;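 further: compound exposure lasted 3 days before fixation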;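 on nuclei count: percent of the per-plate median nuclei count of sample wells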). The conditions noted are these: exon1htt(103Q)mCFP cell line, aggregate imaging, at 2 µM; inhibition of aggregation: stronger effect = higher value; nuclei count: measured here: cell count, toxicity.
The nature of assay [3]: endothelial E-selectin expression blockers – imaging, HUVEC, immunofluorescence, MLSMR starter and 10KST1 sets, primary screen (AID 487;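 active means visually confirmed hit in the image check and inhibition above 20%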;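 on inhibition: signal is fraction of cell area covered by stained E-selectin grains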;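 on nuclei count: 100% = median nuclei count of all wells on the same plate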). The conditions noted are these: HUVEC TNFalpha-induced E-selectin immunofluorescence imaging, at 2 µM; inhibition: stronger effect = higher value; nuclei count: measured here: cell number, toxicity.
Assay [4] in a line: Primary imaging screen for DUSP6 inhibitors that restore phospho-Erk in transfected HeLa cells, chemical complementation (AID 609;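 active means compounds giving at least 50% inhibition in the cell-based MKP-3 phosphatase rescue imaging test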;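 on inhibition: phospho-Erk level distribution per well compared with pooled transfected vehicle control wells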). The conditions noted are these: HeLa MKP-3 transfected, phospho-Erk imaging KS statistic, at 10 µM, cells stimulated with TPA for 15 min.
Assay [5] concerns the target Dual specificity protein phosphatase 6 (Homo sapiens) (UniProt Q16828). Described as above. The conditions noted are these: HeLa MKP-3 transfected, phospho-Erk imaging KS statistic; at 10 µM; stronger effect = higher value; cells stimulated with TPA for 15 min.
In assay [6] the target is Voltage-gated potassium channel subunit beta-2 (Rattus norvegicus) (UniProt P62483). Description: inhibitors of rat Kvbeta2 reductase activity – biochemical, NADPH fluorescence, primary screen (AID 622;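 active means fluorescence slope higher than the sample average by over 3 SD, cut at about -0.22 in these data, passing the limit was not always enough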;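 further: slope of raw intensity against log time taken from 70 to 1610 s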). The following applies: recombinant KvBeta, 4-cyanobenzaldehyde reduction, at 10 µM, stronger effect = higher value.
Sequence of Voltage-gated potassium channel subunit beta-2 (Rattus norvegicus) (P62483 whole entry, looked up): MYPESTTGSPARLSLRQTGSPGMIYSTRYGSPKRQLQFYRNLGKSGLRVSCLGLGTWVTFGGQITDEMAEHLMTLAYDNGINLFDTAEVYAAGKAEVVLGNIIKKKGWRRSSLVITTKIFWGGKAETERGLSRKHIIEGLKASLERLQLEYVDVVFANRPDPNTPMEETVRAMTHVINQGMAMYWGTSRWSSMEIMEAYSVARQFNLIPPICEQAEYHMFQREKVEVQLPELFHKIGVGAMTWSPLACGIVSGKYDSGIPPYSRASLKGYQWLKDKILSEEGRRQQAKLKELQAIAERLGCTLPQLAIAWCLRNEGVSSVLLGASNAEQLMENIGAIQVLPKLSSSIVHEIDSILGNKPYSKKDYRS
Assay [7] shares this target. Description: enhancers of rat Kvbeta2 NADPH turnover – biochemical, NADPH fluorescence, primary screen (AID 623;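 active means NADPH fluorescence slope more negative than the mean of all samples by about 3 SD, 99.7% confidence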;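 further: fluorescence intensity change per second fitted from 20 to 320 s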). The following applies: Recombinant KvBeta, NADPH fluorescence decrease slope, 10 min; at 10 µM; stronger effect = lower value.
In assay [8] the target is Alpha-2C adrenergic receptor (Homo sapiens) (UniProt P18825). The assay can be described thus: compounds altering alpha2C-coupled GIRK flux – cell-based, HEK293 alpha2C/GIRK1/2, thallium flux, primary screen (AID 624;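 active means fluorescence slope after compound addition differing from the mean of all screened samples at 99.7% confidence, in either direction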;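 further: slope of fluorescence ratio to pre-addition baseline per second over 15 to 24 s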). The following applies: thallium flux BTC fluorescence, at 10 µM, actives lie on both sides.
Sequence of Alpha-2C adrenergic receptor (Homo sapiens) (P18825 whole entry, looked up): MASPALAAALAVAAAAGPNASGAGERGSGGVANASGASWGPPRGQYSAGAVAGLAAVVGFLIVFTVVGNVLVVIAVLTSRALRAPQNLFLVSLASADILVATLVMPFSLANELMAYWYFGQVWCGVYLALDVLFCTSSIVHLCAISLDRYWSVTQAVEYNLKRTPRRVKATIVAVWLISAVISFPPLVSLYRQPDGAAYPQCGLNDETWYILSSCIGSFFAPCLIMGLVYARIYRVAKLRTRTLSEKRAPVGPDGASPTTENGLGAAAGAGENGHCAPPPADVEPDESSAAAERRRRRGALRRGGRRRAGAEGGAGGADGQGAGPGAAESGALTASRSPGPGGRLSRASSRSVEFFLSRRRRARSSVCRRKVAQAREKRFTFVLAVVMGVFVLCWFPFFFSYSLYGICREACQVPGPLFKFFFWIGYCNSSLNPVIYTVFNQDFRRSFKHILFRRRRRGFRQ
Assay [9] in a line: inhibitors of larval lipid processing in zebrafish, primary screen, whole organism, PED6 fluorescence, gall bladder and intestine (AID 686;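 active means a full or partial loss of lipid-probe fluorescence in the fish gall bladder, intestine or both, judged by eye; inactive means no fluorescence loss, or compound toxic to the fish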;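 further: larvae 5 to 7 days old with five fish per well; signal comes from phospholipase A2 cleavage of quenched PED6 carried via bile; overnight exposure to compound and PED6 before scoring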). The following applies: Zebrafish larvae PED6 lipid processing, fluorescence scoring; screened at 20 µM (by protocol).
Assay [10] in a line: loss of swimming-algae plug formation – whole organism, Chlamydomonas reinhardtii, WT vs cilia-less mutant, absorbance, 96-well, primary screen (AID 463189).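 Further: 0% = wild type cc124 cells in DMSO and 100% = ciliumless bld1 mutant cells.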 The following applies: Chlamydomonas reinhardtii gravitaxis, OD600 absorbance, 2 days; at 10 µM; stronger effect = higher value.
The nature of assay [11]: blockers of RIG-like receptor reporter activation – cell-based, Sendai virus stimulus, luciferase, 10K MLSCN set, TLR/RLR signaling modifier project, primary screen (AID 602276;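 active means inhibition at or above 50% at 10 µM; inactive means inhibition below 50%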;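 further: firefly luciferase from ISG56 promoter only with Renilla not read in this screen; 0% = Sendai virus plus DMSO and 100% = medium plus DMSO without virus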). The conditions noted are these: HEK293 RL24 IRF3 luciferase reporter, at 10 µM, stronger effect = higher value. (In general: Reporter assays use an easily measured gene product as a stand-in for the process of interest.)

Assay [12] is described as follows: TLR3 IRF3 reporter activation blockers – cell-based, poly I:C stimulus, luciferase, 10K MLSCN set, primary screen (AID 602277;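 active means inhibition of the reporter signal at or above 50%; inactive means inhibition below 50%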). The conditions noted are these: HEK293-TLR3 RL24 IRF3 luciferase reporter, at 10 µM, stronger effect = higher value.
Setting [13] is: measured here: cell density z-score.
[14] abbreviates: measured here: nuclear c-Myc green intensity z-score.
Setting [15] is: measured here: nuclear pErk red intensity z-score, stronger effect = higher value.

Sequence of Dual specificity protein phosphatase 6 (Homo sapiens) (Q16828 whole entry, looked up): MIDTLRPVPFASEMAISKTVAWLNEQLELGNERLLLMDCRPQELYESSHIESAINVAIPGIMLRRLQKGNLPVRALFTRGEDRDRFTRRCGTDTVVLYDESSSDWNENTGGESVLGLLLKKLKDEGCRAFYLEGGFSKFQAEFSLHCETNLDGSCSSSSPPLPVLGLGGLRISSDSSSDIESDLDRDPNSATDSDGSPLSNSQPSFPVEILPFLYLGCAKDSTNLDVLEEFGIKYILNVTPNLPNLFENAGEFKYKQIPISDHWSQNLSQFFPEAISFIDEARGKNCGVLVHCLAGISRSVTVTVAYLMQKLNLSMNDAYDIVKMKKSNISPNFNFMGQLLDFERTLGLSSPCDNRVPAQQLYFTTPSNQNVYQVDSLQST

Take `Cc1nc2sccn2c(=O)c1CCN1CCC(=C(c2ccc(F)cc2)c2ccc(F)cc2)CC1`: the cell count in assay [1] stood at 597. Further, the inhibition was -5.2% (inactive) in assay [1]; -80.7% (inactive) in [3]; 27.9% (inactive) in [5]; 29.2% (inactive) and 168% (active) in [10]; 12% (inactive) in [11]; -6.25% (inactive) in assay [12]. Also, the inhibition of aggregation in assay [2] was 4% (inactive). Also, the nuclei count stood at 104% in [2] and 112% in assay [3]. Also, the results for the z-score in [4] (setting [13]), in assay [4] (setting [14]) and in assay [4] (setting [15]) were 0.864, 0.124 and -0.385, respectively. The fluorescence slope in [6] is -0.459 (inactive). Moreover, the NADPH fluorescence slope in assay [7] is -4.2e-05 (inactive). Also, the slope in assay [8] was 0.0045 (inactive). For the same molecule, the outcome in [9] is “inactive; toxic”.

Take `C=CCSc1nnc2n(-c3ccccc3OC)c(=O)c3c4c(sc3n12)CCC4`: the cell count in assay [1] stood at 578. The inhibition in assay [1] was -5.9% (inactive); in [3], -27% (inactive); in [5], 7.73% (inactive); in assay [10], 43.3% (inactive); in [11], 1.81% (inactive); in assay [12], 0.316% (inactive). Besides, in assay [2], the inhibition of aggregation was 15.1% (inactive). The values for the nuclei count in [2] and in assay [3] were 59.7% and 126%, respectively. Also, the z-score in [4] (setting [13]) was 0.876; in [4] (setting [14]), -0.888; in assay [4] (setting [15]) it was -0.633. The fluorescence slope in assay [6] is -0.339 (inactive). The NADPH fluorescence slope in assay [7] was -1.1e-06 (inactive). Besides, the slope in [8] is 0.00538 (inactive). Moreover, in [9], the molecule was classed as inactive.

Take `Cc1nc(SC2C=CS(=O)(=O)C2)n[nH]1` (stereo not given): the cell count in assay [1] was 427. The inhibition in assay [1] is -0.8% (inactive); in [3], -43.2% (inactive); in assay [5] it was -6.86% (inactive); in assay [10], -12% (inactive); in assay [11] it was 14.6% (inactive); in assay [12], 18.4% (inactive). Further, the inhibition of aggregation in assay [2] was 10.8% (inactive). Also, the figures for the nuclei count in [2] and in [3] were 98.1% and 139%, respectively. The z-score in assay [4] (setting [13]) is -0.37; in assay [4] (setting [14]), 0.156; in assay [4] (setting [15]) it was 1.24. For the same molecule, the fluorescence slope in [6] is -0.482 (inactive). Moreover, the NADPH fluorescence slope in assay [7] is -0.000222 (inactive). Besides, the slope in assay [8] was 0.00468 (inactive). Also, the molecule was classed as inactive in assay [9].

Regarding `O=C(O)/C=C/c1ccc(O)c(O)c1`, the cell count in [1] came out at 613. The inhibition was 4% (inactive) in [1]; -48.2% (inactive) in [3]; 10.2% (inactive) in assay [5]; -2.7% (inactive) and 27.7% (inactive) in assay [10]; 8.79% (inactive) in [11]; 43.2% (inactive) in [12]. For the same molecule, the inhibition of aggregation in assay [2] was 8.3% (inactive). Moreover, the nuclei count in [2] stood at 103%; in assay [3] it was 116%. The figures for the z-score in assay [4] (setting [13]), in assay [4] (setting [14]) and in assay [4] (setting [15]) were -0.618, -0.142 and -0.455, respectively. Also, the fluorescence slope in assay [6] is -0.453 (inactive). For the same molecule, the NADPH fluorescence slope in assay [7] was -6.6e-05 (inactive). Also, the slope in assay [8] is 0.00437 (inactive). The result in assay [9] was inactive.

With `Cc1ccc2nc(C(F)(F)F)c(C#N)c(N)c2c1`, the cell count in assay [1] stood at 451. Further, the inhibition in assay [1] was -9.7% (inactive); in assay [3], -14.1% (inactive); in assay [5], 1.75% (inactive); in [10], -8.78% (inactive); in [11], 20% (inactive); in [12] it was -10.8% (inactive). The inhibition of aggregation in [2] is 11% (inactive). The nuclei count in [2] stood at 77.3%; in [3], 90.7%. Moreover, the z-score in assay [4] (setting [13]) was -0.557; in assay [4] (setting [14]) it was -0.479; in assay [4] (setting [15]) it was -0.0348. For the same molecule, the fluorescence slope in assay [6] is -0.49 (inactive). Also, the NADPH fluorescence slope in [7] is -2e-05 (inactive). The slope in [8] is 0.00524 (inactive). Besides, in assay [9], the call was inactive.

What is called inhibition is the change of the read-out against control, counted positive when it falls.
